Source: PubChem
This is a sample that favours compounds with a hit; in the whole collection about 2.9% have one here.
Nrf2 inh: Nrf2 qHTS screen for inhibitors; A549 ARE-Fluc reporter, luciferase luminescence, 18-24 h; Potency, µM (highest dose often 46 µM), most hits filed as inhibitors; actives 2.1% (n = 360,000); AID 504444, 2011; further: nearly all actives have a fitted effect of over 60% in size
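In this cell-based qHTS, ARE-driven firefly luciferase in A549 cells reports Nrf2 activity; the luminescent signal after BugLite lysis is the measured value, with a prior CellTiter-Fluor read for cell health.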
A549 tox-1: Nrf2 qHTS screen for inhibitors: counterscreen for cytotoxicity | Potency, µM (top dose mostly 46 µM), most hits filed as inhibitors | actives 0.16% (n = 390,000) | A549 ARE-Fluc cells, CellTiter-Fluor viability, 18-24 h
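Cytotoxicity counterscreen: CellTiter-Fluor fluorescence was measured in A549 ARE_Fluc cells after 18-24 h of compound exposure in a concentration series. The subsequent BugLite luminescent read reports ARE-luciferase activity.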
Nrf2 ARE act: qHTS of Nrf2 Activators | Potency, µM (titrated, usually from 46.1 µM), hits mostly activators | AID 624171, 2012 | actives 0.31% (n = 410,000) | AREc32 ARE-luciferase reporter (MCF7-derived line), luminescence, 24 h; further: nearly all actives have a fitted effect of over 65% in size
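Steps: seed AREc32_Fluc cells (1000/well, 5% FBS OPTI-MEM); incubate overnight at 37 deg C; add 23 nL compound; incubate 24 hr; add Steady-Glo; hold 30 min RT; read luminescence.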
S2 tox: Viability Counterscreen for Primary qHTS for Inhibitors of ATXN expression; S2 cells (HEK-293 line with an ATXN2-luciferase reporter) viability, CellTiter-Fluor protease fluorescence, 24 h; Potency, µM (series often up to 56.7 µM), actives largely listed as cytotoxic; actives 0.49% (n = 400,000); AID 651635, 2014; further: nearly all actives have a fitted effect of over 40% in size
ATXN2 expr inh: Primary qHTS for Inhibitors of ATXN expression; HEK-293 ATXN2-luciferase reporter, luminescence, 24 h; Potency, µM (doses to about 57 µM), most hits filed as inhibitors; actives 0.72% (n = 360,000); AID 1745845, 2022; further: nearly all actives have a fitted effect of over 55% in size
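qHTS (up to 57 uM final) was run with 24 h compound exposure of reporter cells at 37 °C. Each well was multiplexed: SteadyGlo luminescence measured ATXN2-luciferase expression after a fluorogenic Gly-Phe-AFC viability readout (25 uM final).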
FLuc counter 3: Nrf2 qHTS screen for inhibitors: Purified Fluc Biochemical Counterscreen for Hit Validation; shares compounds with Nrf2 inh; purified firefly luciferase, luminescence inhibition; Potency, µM (doses to about 57.5 µM), actives largely listed as inhibitors; actives 4% (n = 1,400); further: nearly all actives have a fitted effect of over 65% in size
Target sequence (P08659 whole entry, looked up): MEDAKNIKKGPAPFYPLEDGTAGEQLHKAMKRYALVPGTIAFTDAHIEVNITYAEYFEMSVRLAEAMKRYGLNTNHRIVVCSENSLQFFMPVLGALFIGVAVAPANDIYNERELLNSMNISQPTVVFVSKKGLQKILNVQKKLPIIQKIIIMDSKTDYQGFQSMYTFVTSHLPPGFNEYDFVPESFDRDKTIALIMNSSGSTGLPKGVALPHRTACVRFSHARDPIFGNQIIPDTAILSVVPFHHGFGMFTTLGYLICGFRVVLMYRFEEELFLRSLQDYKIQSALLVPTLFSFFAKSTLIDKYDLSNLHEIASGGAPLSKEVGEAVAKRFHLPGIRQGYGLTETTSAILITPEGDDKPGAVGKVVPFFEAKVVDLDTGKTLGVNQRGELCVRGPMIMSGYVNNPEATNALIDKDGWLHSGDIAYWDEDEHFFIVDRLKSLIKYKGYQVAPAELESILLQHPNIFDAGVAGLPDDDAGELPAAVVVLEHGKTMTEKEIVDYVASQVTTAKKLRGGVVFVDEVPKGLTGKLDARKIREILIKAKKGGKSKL
A549 tox-2: Nrf2 qHTS screen for inhibitors: A549 ARE-Fluc Cytotoxicity Counterscreen for Hit Validation; shares compounds with Nrf2 inh; A549 ARE-Fluc cells, cytotoxicity counterscreen; Potency, µM (series often up to 46.1 µM), actives largely listed as inhibitors; actives 2% (n = 1,400); AID 720523, 2013;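 further: cells exposed to compounds for 18 to 24 hours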
Nrf2 ARE inh: Nrf2 qHTS screen for inhibitors: Nrf2 A549 ARE-Fluc Confirmation Assay for Hit Validation. shares compounds with Nrf2 inh. A549 ARE-firefly luciferase reporter, luminescence. Potency, µM (titrated, usually from 46.1 µM), hits mostly inhibitors. actives 74% (n = 1,400). AID 720524, 2013; further: nearly all actives have a fitted effect of over 65% in size
Numbers stand for hits; – = inactive; ? = inconclusive; · = not tested or not shown; [ ] = dose if it differs, or a comment. The call rests on the fitted dose curve; in most records, active means well fitted curve in the direction sought with a large enough effect; inconclusive means small, poorly fitted or top-dose-only effect, or another doubt; inactive means no such curve, though single readings can be large; an effect the other way counts as inactive or inconclusive.

SMILES | Nrf2 inh | A549 tox-1 | Nrf2 ARE act | S2 tox | ATXN2 expr inh | FLuc counter 3 | A549 tox-2 | Nrf2 ARE inh
COc1cccc(/C=N/n2c(N)c(S(=O)(=O)c3cccs3)c3nc4ccccc4nc32)c1OC | 3.7µM | ? | – | – | ? | – | – | ·
Cc1nn(C)c(C)c1CN(C)S(=O)(=O)c1ccc2ccccc2c1 | 2.5µM | – | – | – | – | – | – | 1.2µM
Cc1cc2nc(-c3ccc(SCc4ccc(C(=O)O)cc4)nc3)[nH]c2cc1C | ? | – | – | – | –[11.3 µM] | · | · | ·
CCc1ccc(OC(C)c2nc(-c3ccc(-n4cccc4)cc3)no2)cc1 (stereo not drawn) | 8.2µM | – | – | · | · | – | – | 8.2µM
Cc1nc2ccc(NC(=O)c3ccc(Cl)c(S(=O)(=O)N(C)c4ccccc4)c3)cc2s1 | 3.3µM | – | – | ? | ? | – | – | ?
O=S(=O)(Nc1cc(Br)cc2cccnc12)c1cccc2ccccc12 | 2.3µM | ? | · | · | · | – | ? | 7.3µM
O=C(NC1CCCCCCC1)c1cc(COc2ccc3ncccc3c2)on1 | 3.3µM | ? | – | – | – | – | – | 2.9µM
CC(=O)c1ccc(C(=O)N(CCCN(C)C)c2nc3c(C)c(C)ccc3s2)cc1 | – | – | – | – | – | · | · | ·
COc1cccc(CNC(=O)c2cccc(S(=O)(=O)N3CCN(c4ccc(F)cc4)CC3)c2)c1 | ? | – | – | – | – | – | – | ?
CC1Cc2cc(S(=O)(=O)N3CCN(c4ccc(Cl)cc4)CC3)ccc2N1C(=O)C1CC1 (stereo not drawn) | 7.3µM | – | – | – | ? | – | – | 8.2µM
CCCCCCOc1ccc(OCC(O)CN2C(=O)NC(C)(C)C2=O)cc1 (stereo not drawn) | ? | – | – | – | – | · | · | ·
Cc1cc(C(=O)CN2C(=O)c3ccccc3S2(=O)=O)c(C)n1CC1CCCO1 (stereo not drawn) | 0.92µM | – | – | ? | 0.5µM | 1.3µM | – | 1.2µM
CC(=O)Nc1cc(-c2cccc(NS(C)(=O)=O)c2)cn2c(-c3cccc(C(F)(F)F)c3)cnc12 | · | · | – | · | ? | · | · | ·
CCCCC[C@@H](C)N1C[C@@H](COCc2ccccc2)Oc2cc(N3CC[C@@H](O)C3)ccc2S1(=O)=O | · | · | – | · | ? | · | · | ·
CCN(CC)S(=O)(=O)c1ccc(C(=O)Nc2nnc(COC)o2)cc1 | – | – | – | – | – | · | · | ·
COc1ccc(C(=O)NCc2nnnn2-c2ccc(C)c(C)c2)cc1 | · | – | – | · | · | · | · | ·
COc1ccc(NC(=O)CN(C)C(=O)c2cccc(S(=O)(=O)N3CCN(c4ccc(F)cc4)CC3)c2)cc1 | 5.8µM | ? | – | – | – | – | – | 18µM
S=C(NN=Cc1ccccn1)N(Cc1ccccn1)Cc1ccccn1 | ? | – | – | ? | 7.9µM | ? | ? | 2.3µM
COC(=O)C1=C(C)NC(=O)NC1c1ccc(OC)c(OC)c1 (stereo not drawn) | · | · | – | – | · | · | · | ·
CCN(CC(=O)Nc1c(F)cccc1F)C(=O)c1cc(S(=O)(=O)N(CC)CC)ccc1N1CCCCC1 | 8.2µM | – | – | – | – | – | – | 10µM
Cc1ccc(-n2nc3c(=O)n(C(C)C(=O)NCc4ccc(OC(C)C)cc4)nc(C)c3c2C)cc1 (stereo not drawn) | 1.8µM | – | – | · | · | – | – | 8.2µM
Cc1ccc(N=Nc2ccc(O)c3ncccc23)cc1C | – | – | – | ? | – | · | · | ·
Cc1cc2c3c(c1)C1(C(=O)N3C(C)(C)CC2C)C(C#N)=C(N)OC2=C1C(=O)CC(C)(C)C2 (stereo not drawn) | – | – | – | – | – | · | · | ·
